Measured values: PubChem BioAssay (EPA / NIEHS)
Results filed as inconclusive are left out. Active and inactive are the calls of the source. Rule for the calls, unless noted: active = hit-call score of the fitted dose curve at least 0.9, where 1 is the maximum; inconclusive = response in the unintended direction; inactive = score below 0.9.

Columns and labels:
[1] = target: Estrogen-related receptor gamma (Homo sapiens) (UniProt P62508); assay: ATG_ERRg_TRANS: Attagene TRANS-FACTORIAL HepG2 Assay for human Estrogen-Related Receptor gamma (ERRg) (AID 2282977); settings: HepG2 Attagene TRANS reporter, ERRg transactivation;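 note: hits increase reporter signal over DMSO so potencies reflect activators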
Chain of Estrogen-related receptor gamma (Homo sapiens) (P62508 whole entry, looked up, the tested form may be a part): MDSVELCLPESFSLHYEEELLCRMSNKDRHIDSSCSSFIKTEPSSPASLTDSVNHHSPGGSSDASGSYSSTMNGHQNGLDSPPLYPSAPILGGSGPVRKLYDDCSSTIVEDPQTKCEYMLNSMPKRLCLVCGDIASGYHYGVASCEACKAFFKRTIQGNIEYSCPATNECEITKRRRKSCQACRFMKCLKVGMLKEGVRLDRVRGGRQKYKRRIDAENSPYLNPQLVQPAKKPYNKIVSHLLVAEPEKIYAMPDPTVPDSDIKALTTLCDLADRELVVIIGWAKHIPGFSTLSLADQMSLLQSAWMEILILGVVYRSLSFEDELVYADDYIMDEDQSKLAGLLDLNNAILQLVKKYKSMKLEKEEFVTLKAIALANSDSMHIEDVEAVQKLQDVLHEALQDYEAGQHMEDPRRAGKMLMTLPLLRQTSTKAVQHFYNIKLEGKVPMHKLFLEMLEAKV
Procedure, shortened: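 Readout: fluorescent reporter-mRNA fragments resolved by capillary electrophoresis after RT-PCR and HpaI cut. Cells: transiently transfected HepG2 carrying GAL4-UAS reporters driven by exogenous NR-Gal4 chimeras, dosed 24 h. Activity fitted upward relative to DMSO baseline.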

[2] = target: Glucocorticoid receptor (Homo sapiens) (UniProt P04150); assay: ATG_GR_TRANS: Attagene TRANS-FACTORIAL HepG2 Assay for human Glucocorticoid Receptor (GR) (AID 2282978); settings: HepG2 Attagene TRANS GR reporter, mRNA transcription;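 note: activators score as hits since higher reporter transcript over DMSO is fitted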
Chain of Glucocorticoid receptor (Homo sapiens) (P04150 whole entry, looked up): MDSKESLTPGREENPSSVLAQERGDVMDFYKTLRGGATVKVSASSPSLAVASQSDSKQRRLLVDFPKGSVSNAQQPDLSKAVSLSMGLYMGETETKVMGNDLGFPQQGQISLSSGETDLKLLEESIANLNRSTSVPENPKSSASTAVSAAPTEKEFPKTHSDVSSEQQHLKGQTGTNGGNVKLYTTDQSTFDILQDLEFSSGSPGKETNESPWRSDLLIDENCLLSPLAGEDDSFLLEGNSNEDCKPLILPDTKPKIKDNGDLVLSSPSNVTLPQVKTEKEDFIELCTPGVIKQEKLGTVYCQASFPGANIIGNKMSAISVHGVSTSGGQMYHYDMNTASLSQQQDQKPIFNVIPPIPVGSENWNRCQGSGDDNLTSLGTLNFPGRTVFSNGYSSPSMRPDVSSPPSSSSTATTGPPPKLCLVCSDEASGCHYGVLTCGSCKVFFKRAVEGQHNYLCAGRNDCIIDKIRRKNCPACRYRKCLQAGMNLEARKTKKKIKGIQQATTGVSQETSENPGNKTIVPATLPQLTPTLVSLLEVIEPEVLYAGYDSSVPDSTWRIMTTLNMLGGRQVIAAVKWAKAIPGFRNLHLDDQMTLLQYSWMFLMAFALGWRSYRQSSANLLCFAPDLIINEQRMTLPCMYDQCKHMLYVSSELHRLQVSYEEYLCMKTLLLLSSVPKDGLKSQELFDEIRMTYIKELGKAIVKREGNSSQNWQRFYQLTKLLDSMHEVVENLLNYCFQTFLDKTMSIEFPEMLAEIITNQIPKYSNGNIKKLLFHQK
Procedure, shortened: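 After 24 h incubation with test chemical, transfected HepG2 cells were lysed for RNA; reporter cDNA was amplified, FAM-labelled, HpaI-digested and sized on a capillary analyser. Signal gain relative to DMSO was scored.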

[3] = target: Oxysterols receptor LXR-alpha (Homo sapiens) (UniProt Q13133); assay: ATG_LXRa_TRANS: Attagene TRANS-FACTORIAL HepG2 Assay for human Liver X Receptor alpha (LXRa) (AID 2282980); settings: HepG2 Attagene TRANS reporter, LXRa transactivation
Chain of Oxysterols receptor LXR-alpha (Homo sapiens) (Q13133 whole entry, looked up, the tested form may be a part): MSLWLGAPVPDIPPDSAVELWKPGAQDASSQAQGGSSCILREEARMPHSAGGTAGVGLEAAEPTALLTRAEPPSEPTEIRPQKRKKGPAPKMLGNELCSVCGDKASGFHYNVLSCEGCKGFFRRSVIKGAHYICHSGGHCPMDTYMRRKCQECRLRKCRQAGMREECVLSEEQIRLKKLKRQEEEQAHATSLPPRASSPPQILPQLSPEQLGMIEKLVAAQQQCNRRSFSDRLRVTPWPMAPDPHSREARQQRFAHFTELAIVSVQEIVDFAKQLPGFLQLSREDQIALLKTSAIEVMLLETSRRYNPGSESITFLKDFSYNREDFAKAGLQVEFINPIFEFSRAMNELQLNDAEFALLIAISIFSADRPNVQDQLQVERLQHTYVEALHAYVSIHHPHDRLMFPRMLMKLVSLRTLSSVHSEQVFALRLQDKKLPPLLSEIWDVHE
Procedure, shortened: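 HepG2 cells transiently transfected with GAL4-UAS reporter units for chimeric NR-Gal4 proteins, exposed to chemicals for 24 h. Reporter mRNA quantified by RT-PCR and capillary electrophoresis; gain of signal fitted relative to DMSO.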

[4] = target: Oxysterols receptor LXR-beta (Homo sapiens) (UniProt P55055); assay: ATG_LXRb_TRANS: Attagene TRANS-FACTORIAL HepG2 Assay for human Liver X Receptor beta (LXRb) (AID 2282981); settings: HepG2 Attagene TRANS GAL4-LXRb reporter, mRNA
Chain of Oxysterols receptor LXR-beta (Homo sapiens) (P55055 whole entry, looked up, the tested form may be a part): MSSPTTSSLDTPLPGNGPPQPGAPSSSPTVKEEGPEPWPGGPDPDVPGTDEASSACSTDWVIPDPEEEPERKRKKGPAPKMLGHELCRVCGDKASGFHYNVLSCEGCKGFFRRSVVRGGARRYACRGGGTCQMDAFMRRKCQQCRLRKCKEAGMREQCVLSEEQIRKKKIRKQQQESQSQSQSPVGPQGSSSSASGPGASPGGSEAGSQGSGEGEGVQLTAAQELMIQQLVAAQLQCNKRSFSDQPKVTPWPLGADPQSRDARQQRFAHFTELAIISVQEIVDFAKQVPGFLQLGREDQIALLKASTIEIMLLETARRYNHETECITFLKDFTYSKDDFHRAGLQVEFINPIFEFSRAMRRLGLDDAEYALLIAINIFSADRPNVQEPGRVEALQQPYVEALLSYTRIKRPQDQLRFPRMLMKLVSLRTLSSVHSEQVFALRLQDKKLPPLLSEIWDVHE
Procedure, shortened: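 Readout: fluorescent reporter mRNA fragments resolved by capillary electrophoresis after RT-PCR. System: transiently transfected human HepG2, exogenous LXRb-Gal4 chimera driving GAL4-UAS reporter, 24 h dosing. Activity fitted upward against DMSO baseline.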

[5] = target: Hepatocyte nuclear factor 4-alpha (Homo sapiens) (UniProt P41235); assay: ATG_HNF4a_TRANS: Attagene TRANS-FACTORIAL HepG2 Assay for human Hepatocyte Nuclear Factor 4 alpha (HNF4a) (AID 2282982); settings: HepG2 HNF4a transactivation reporter, mRNA readout
Chain of Hepatocyte nuclear factor 4-alpha (Homo sapiens) (P41235 whole entry, looked up): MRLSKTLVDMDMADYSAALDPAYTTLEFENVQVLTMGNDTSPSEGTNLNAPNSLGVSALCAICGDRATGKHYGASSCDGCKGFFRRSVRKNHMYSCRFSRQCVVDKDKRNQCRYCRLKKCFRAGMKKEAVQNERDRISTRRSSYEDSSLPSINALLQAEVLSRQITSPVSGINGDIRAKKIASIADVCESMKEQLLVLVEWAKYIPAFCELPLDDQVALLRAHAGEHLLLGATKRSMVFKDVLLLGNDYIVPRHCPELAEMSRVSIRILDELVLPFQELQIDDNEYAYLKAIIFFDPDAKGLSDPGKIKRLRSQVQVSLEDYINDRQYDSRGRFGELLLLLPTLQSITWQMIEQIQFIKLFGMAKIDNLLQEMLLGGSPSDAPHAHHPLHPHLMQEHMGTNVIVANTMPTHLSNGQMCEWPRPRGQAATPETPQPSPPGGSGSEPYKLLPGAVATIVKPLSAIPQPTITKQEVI
Procedure, shortened: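 Transient MRTU transfection of HepG2, 24 h dosing. Readout: reporter mRNA via RT-PCR + capillary electrophoresis, fluorescence; activity fit upward relative to DMSO control.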

[6] = ATG_M_06_TRANS: Attagene TRANS-FACTORIAL HepG2 Assay for M06 Transcription Factor (Internal Marker) (AID 2282983); settings: HepG2 Attagene TRANS M06 internal marker reporter;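 note: reporter transcript level by RT-PCR then capillary electrophoresis fluorescence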
Procedure, shortened: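 mRNA levels of a reporter transcript, quantified as FAM fluorescence on capillary electrophoresis, served as readout. HepG2 cells expressing exogenous GAL4-chimera reporter constructs were exposed for 24 h. Gain of signal over DMSO was evaluated.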

[7] = ATG_M_32_TRANS: Attagene TRANS-FACTORIAL HepG2 Assay for M32 Transcription Factor (Internal Marker) (AID 2282984); settings: HepG2 Attagene TRANS M32 internal marker reporter;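 note: transcript level of a background control reporter unit measured by RT-PCR and capillary electrophoresis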
Procedure, shortened: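 Read-out: fluorescent reporter cDNA fragments resolved by capillary electrophoresis after RT-PCR of total RNA. Transfected HepG2 cells were exposed to chemical for 24 h. Activity scored in the positive direction relative to DMSO.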

[8] = target: Nuclear receptor subfamily 4 group A member 2 (Homo sapiens) (UniProt P43354); assay: ATG_NURR1_TRANS: Attagene TRANS-FACTORIAL HepG2 Assay for human Nuclear Receptor Related Protein 1 (NURR1) (AID 2282985); settings: HepG2 Attagene TRANS reporter, mRNA readout
Chain of Nuclear receptor subfamily 4 group A member 2 (Homo sapiens) (P43354 whole entry, looked up, the tested form may be a part): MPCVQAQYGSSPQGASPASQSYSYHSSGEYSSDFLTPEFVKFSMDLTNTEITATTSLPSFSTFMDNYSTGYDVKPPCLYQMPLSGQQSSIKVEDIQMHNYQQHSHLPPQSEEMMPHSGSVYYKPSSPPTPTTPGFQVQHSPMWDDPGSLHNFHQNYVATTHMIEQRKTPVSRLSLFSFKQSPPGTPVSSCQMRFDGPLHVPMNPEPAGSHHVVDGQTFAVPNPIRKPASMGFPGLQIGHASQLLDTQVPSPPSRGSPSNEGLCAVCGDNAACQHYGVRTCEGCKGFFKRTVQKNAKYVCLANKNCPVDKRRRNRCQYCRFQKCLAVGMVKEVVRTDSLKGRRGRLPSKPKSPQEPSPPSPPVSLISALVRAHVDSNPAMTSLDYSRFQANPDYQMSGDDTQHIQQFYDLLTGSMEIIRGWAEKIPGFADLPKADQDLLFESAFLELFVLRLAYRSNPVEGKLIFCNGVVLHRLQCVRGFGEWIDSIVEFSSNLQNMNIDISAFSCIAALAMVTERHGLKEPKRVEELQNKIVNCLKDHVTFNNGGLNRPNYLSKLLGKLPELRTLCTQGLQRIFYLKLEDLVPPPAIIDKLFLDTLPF
Procedure, shortened: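 Read-out: reporter mRNA induction by RT-PCR plus capillary electrophoresis with fluorescence detection, after 24 h dosing of transfected HepG2 cells. Exogenous NR-Gal4 chimera activity drives GAL4-UAS reporter; activity fitted upward versus DMSO.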

[9] = target: Transcriptional activator Myb (Homo sapiens) (UniProt P10242); assay: ATG_Myb_CIS: Attagene CIS-FACTORIAL HepG2 Assay for human Myeloblastosis (Myb) Proto-Oncogene Transcription Factor (AID 2282986; active = hit-call score of the fitted dose curve at least 0.9, where 1 is the maximum; inactive = score below 0.9); settings: HepG2 Attagene CIS-FACTORIAL Myb reporter transcription; actives raise or lower the signal
Chain of Transcriptional activator Myb (Homo sapiens) (P10242 whole entry, looked up): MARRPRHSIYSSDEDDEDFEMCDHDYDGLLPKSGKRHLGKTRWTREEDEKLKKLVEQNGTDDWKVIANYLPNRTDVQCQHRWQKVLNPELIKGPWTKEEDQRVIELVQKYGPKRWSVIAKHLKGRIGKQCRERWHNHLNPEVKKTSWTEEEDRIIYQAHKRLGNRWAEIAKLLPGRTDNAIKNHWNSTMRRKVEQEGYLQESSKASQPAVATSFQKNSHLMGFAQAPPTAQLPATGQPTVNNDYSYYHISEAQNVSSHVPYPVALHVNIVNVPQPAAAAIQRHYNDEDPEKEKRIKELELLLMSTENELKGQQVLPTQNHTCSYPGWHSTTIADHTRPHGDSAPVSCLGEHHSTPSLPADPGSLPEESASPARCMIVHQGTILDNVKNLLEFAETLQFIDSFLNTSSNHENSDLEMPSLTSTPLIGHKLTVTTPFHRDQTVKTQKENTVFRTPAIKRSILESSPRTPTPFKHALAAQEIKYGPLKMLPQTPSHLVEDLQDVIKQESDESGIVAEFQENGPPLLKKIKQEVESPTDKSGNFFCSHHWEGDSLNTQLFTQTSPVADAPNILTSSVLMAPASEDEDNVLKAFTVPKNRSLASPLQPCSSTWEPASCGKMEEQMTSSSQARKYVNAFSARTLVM
Procedure, shortened: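 After 24 h of compound dosing, total RNA from transfected HepG2 cells is reverse-transcribed and the reporter sequences amplified, labeled and separated by capillary electrophoresis. Values come from bidirectional fitting against DMSO.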

[10] = target: Bile acid receptor (Homo sapiens) (UniProt Q96RI1); assay: ATG_FXR_TRANS: Attagene TRANS-FACTORIAL HepG2 Assay for Farnesoid X Receptor (FXR) (AID 2282979); settings: HepG2 Attagene TRANS FXR-GAL4 reporter transcription;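 note: hits raise reporter mRNA above DMSO so AC50 marks FXR activation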
Chain of Bile acid receptor (Homo sapiens) (Q96RI1 whole entry, looked up, the tested form may be a part): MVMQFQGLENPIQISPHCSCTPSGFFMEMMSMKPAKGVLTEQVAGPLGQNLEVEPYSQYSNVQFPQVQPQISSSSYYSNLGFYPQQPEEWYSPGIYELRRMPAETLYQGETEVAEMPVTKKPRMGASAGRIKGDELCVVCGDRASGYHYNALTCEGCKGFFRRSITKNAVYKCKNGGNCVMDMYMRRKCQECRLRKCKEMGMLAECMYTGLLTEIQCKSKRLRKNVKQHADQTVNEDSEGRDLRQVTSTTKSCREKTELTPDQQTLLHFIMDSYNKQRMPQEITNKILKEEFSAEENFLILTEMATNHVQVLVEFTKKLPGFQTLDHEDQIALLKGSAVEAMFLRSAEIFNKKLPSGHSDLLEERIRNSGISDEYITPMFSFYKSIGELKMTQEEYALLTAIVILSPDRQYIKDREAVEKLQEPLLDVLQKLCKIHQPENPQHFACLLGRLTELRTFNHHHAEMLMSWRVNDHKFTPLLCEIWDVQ
Procedure, shortened: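 HepG2 cells were transiently transfected with GAL4-UAS reporters driven by chimeric NR-Gal4 proteins and dosed for 24 h. Reporter mRNA was quantified by RT-PCR, fluorescent labelling, HpaI digestion and capillary electrophoresis, with gain of signal scored versus DMSO.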

| SMILES | outcome [1] | outcome [2] | outcome [3] | outcome [4] | outcome [5] | outcome [6] | outcome [7] | outcome [8] | outcome [9] | outcome [10] | AC50 [8] |
| --- | --- | --- | --- | --- | --- | --- | --- | --- | --- | --- | --- |
| O=C(O)C(F)(F)C(F)(F)C(F)(F)F | inactive | inactive | inactive | inactive | inactive | inactive | inactive | inactive | inactive | – | – |
| CC(C)(C)C(=O)CC(=O)C(F)(F)C(F)(F)C(F)(F)F | inactive | inactive | – | inactive | – | inactive | inactive | inactive | inactive | inactive | – |
| O=S(=O)(OCC(F)F)C(F)(F)F | inactive | inactive | inactive | inactive | – | inactive | – | inactive | inactive | – | – |
| O=S(=O)(OCCOC(F)(F)F)C(F)(F)F | inactive | inactive | inactive | inactive | inactive | inactive | inactive | – | inactive | – | – |
| c1ccc(B(c2ccccc2)c2ccccc2)cc1 | inactive | inactive | inactive | – | inactive | inactive | inactive | – | inactive | – | – |
| O=C(O)C(F)(F)C(F)(F)C(F)(F)C(F)(F)C(F)(F)C(F)(F)C(F)(F)C(F)(F)C(F)(F)C(F)(F)C(F)(F)C(F)(F)F | inactive | inactive | inactive | inactive | inactive | inactive | inactive | inactive | inactive | inactive | – |
| OCC(F)(F)C(F)(F)C(F)(F)C(F)(F)C(F)(F)C(F)F | inactive | – | inactive | – | inactive | – | inactive | – | inactive | inactive | – |
| O=C(Cl)C(F)(F)C(F)(F)C(F)(F)C(F)(F)C(F)(F)C(F)(F)C(F)(F)C(F)(F)F | inactive | inactive | – | – | inactive | inactive | inactive | – | inactive | inactive | 24.9 µM (active) |
| CC/C=C\CCOC(=O)c1ccccc1 | inactive | inactive | inactive | inactive | inactive | – | inactive | – | inactive | – | – |
| CCCCCCCOC(=O)c1ccccc1C(=O)OCCCCCCC | inactive | – | – | – | inactive | inactive | – | – | inactive | inactive | – |
